From PubChem BioAssay AID1018 (Sanford-Burnham Center for Chemical Genomics, 2008)
In all, about 200,000 compounds went through this assay and about 15 (0.007%) were called active. Shown is part of a subset that was picked to be rich in actives. Values without a mark were called inactive. No stated cut-off is given here; in the data, active means displacement above about 50%; inactive means the rest.

target: E3 ubiquitin-protein ligase XIAP (Homo sapiens) (UniProt P98170); experiment: XIAP antagonists, biochemical, IAP family, fluorescence polarization (AID 1018); conditions: XIAP BIR domain, fluorescence polarization peptide displacement; at 20 µM; active compounds read high
Sequence (P98170 whole entry, looked up, the tested form may be a part): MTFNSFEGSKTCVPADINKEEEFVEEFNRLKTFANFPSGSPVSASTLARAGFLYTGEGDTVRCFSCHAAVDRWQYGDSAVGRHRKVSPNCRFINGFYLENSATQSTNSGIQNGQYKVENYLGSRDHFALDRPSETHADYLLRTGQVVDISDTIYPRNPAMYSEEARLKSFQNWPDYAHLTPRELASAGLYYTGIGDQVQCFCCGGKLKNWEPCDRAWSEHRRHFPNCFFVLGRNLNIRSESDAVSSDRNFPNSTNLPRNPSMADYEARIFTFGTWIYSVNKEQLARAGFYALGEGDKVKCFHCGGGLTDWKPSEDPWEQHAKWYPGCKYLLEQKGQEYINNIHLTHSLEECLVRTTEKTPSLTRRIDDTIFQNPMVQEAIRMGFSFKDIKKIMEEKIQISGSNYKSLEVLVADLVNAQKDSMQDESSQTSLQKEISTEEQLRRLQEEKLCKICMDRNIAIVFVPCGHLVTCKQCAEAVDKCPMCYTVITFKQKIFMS

| SMILES | displacement |
| --- | --- |
| COc1ccc(N(CC(=O)NCCSC2CCCCC2)S(C)(=O)=O)c(OC)c1 | -4.6% |
| COc1cc(C)c(Cl)c(C)c1S(=O)(=O)NC1CC(C)(C)NC(C)(C)C1 | -4.7% |
| Cc1ccc(N/C(N)=N/c2nc(CSc3ccc(C)cc3)cc(=O)[nH]2)cc1 | 1.1% |
| COc1ccccc1NCCC#N | -1.4% |
| O=C1NC2=C(CCc3ccccc32)C(c2ccccc2)N1 (stereo not given) | -5.4% |
| CCCOC(=O)c1sc2nc3c(cc2c1N)C(=O)CCC3 | -6% |
| COc1cc2nc(CN3CCN(S(=O)(=O)c4ccc(Cl)cc4)CC3)[nH]c(=O)c2cc1OC | -6.8% |
| COc1ccc(N(CC(O)CN2CCCCC2)S(=O)(=O)c2ccc(C)cc2)cc1 (stereo not given) | -3.7% |
| Cc1nn(CCC#N)c2[nH]c(=O)cc(C(F)(F)F)c12 | -4.9% |
| Cc1ccc(N2N=C(c3ccc(Br)cc3)CCC2=O)cc1 | -4.4% |
| CCCc1nc(NCc2ccc3c(c2)OCO3)c2nnn(Cc3ccccc3Cl)c2n1 | 51.1% (active) |
| Cc1ccc(Cn2nnc3c(=O)[nH]c(C4CCN(S(=O)(=O)c5ccccc5)CC4)nc32)cc1 | -5.4% |
| Cn1nccc1C(=O)Nn1cnnc1 | 1.6% |
| Cc1ccc(-c2[nH]nc3c2C(c2ccccc2OC(=O)N2CCOCC2)C(C#N)=C(N)O3)cc1 (stereo not given) | 1.4% |
| CCN(CC)CCN(C(=O)c1c(F)cccc1F)c1nc2cc(C)cc(C)c2s1 | -3.6% |
| Cc1ccc(N=N/C(=C\O)C(=O)c2ccc(Cl)cc2)cc1 | -7.5% |
| Cc1ccc(NC(=O)COC(=O)c2ccc3c(c2)NC(=O)C2CCCN32)cc1 (stereo not given) | -1.5% |
| COC(=O)c1cc2c(-c3ccccc3)c(C)c3ccccn3c-2c1C(=O)OC | 26% |
| O=c1[nH]c2cc3c(cc2cc1CN(Cc1cccnc1)C(=S)NCc1ccco1)OCO3 | -8.9% |
| O=C(Cn1cc(CCO)nn1)N1CCNCC1 | -26.3% |
| Cc1cccc2cc(COC(=O)C(C)C)c(=O)[nH]c12 | -4.3% |
| O=C(Cn1c(=O)oc2cc(S(=O)(=O)N3CCCCC3)ccc21)N1CCc2ccccc2C1 | -5.2% |
| CCC/C=N/NC(=O)c1ccc(F)cc1 | -5.5% |
| Cc1[nH]n(-c2ccc([N+](=O)[O-])cc2)c(=O)c1C=NCCN1CCN(C(=O)c2ccccc2)CC1 | -2.6% |
| COc1cccc(-c2cc(C(=O)NCCCn3ccnc3)c3ccccc3n2)c1 | -3% |
